We go through 15 compounds from PubChem BioAssay.

Inconclusive results are not listed. For part of these data: Measured potencies and affinities stand elsewhere. Calls of active or inactive are those of the source. Cut-off read from the data, not from the text of the source: active = fluorescence slope change above about 50%; inconclusive = mostly about 31% to 49%; inactive = weaker than that.

Test [1] concerns the target ATP-dependent translocase ABCB1 (Homo sapiens) (UniProt P08183). As to the kind of experiment: MDR1 (ABCB1) efflux transporter inhibition, cell-based (AID 377). The settings on record: MDR1-expressing cells, fluorescent substrate accumulation slope; stronger effect = higher value; concentration not given here.
Test [2] in a line: polyglutamine-triggered caspase-3 activation inhibitors, cell-based (AID 1583). The settings on record: polyglutamine-induced caspase-3 activation, cell assay; stronger effect = higher value;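 tested at 10 µM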.
Test [3] in a line: suppressors of polyQ aggregation in yeast, 75Q-TubU reporter (AID 1593). The settings on record: Yeast 75Q polyglutamine aggregation reporter.
Test [4] in a line: rescue of polyQ-huntingtin neuronal dysfunction in worms, whole organism, C. elegans mechanosensory neurons, N-terminal huntingtin (AID 1599). The settings on record: touch response, stronger effect = higher value.
Test [5] in a line: inhibitors of mitochondrial cytochrome c release, biochemical, purified mitochondria (AID 1603).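 Note: mouse liver mitochondria challenged with calcium chloride; signal normalized to the plate average as 100%.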 The settings on record: stronger effect = lower value.
A short description of test [6]: inhibitors of polyQ protein aggregation (AID 1604). To be noted: polyglutamine-induced protein aggregation inhibition assay; stronger effect = higher value; tested at 2.5 µM.

Sequence of ATP-dependent translocase ABCB1 (Homo sapiens) (P08183 whole entry, looked up): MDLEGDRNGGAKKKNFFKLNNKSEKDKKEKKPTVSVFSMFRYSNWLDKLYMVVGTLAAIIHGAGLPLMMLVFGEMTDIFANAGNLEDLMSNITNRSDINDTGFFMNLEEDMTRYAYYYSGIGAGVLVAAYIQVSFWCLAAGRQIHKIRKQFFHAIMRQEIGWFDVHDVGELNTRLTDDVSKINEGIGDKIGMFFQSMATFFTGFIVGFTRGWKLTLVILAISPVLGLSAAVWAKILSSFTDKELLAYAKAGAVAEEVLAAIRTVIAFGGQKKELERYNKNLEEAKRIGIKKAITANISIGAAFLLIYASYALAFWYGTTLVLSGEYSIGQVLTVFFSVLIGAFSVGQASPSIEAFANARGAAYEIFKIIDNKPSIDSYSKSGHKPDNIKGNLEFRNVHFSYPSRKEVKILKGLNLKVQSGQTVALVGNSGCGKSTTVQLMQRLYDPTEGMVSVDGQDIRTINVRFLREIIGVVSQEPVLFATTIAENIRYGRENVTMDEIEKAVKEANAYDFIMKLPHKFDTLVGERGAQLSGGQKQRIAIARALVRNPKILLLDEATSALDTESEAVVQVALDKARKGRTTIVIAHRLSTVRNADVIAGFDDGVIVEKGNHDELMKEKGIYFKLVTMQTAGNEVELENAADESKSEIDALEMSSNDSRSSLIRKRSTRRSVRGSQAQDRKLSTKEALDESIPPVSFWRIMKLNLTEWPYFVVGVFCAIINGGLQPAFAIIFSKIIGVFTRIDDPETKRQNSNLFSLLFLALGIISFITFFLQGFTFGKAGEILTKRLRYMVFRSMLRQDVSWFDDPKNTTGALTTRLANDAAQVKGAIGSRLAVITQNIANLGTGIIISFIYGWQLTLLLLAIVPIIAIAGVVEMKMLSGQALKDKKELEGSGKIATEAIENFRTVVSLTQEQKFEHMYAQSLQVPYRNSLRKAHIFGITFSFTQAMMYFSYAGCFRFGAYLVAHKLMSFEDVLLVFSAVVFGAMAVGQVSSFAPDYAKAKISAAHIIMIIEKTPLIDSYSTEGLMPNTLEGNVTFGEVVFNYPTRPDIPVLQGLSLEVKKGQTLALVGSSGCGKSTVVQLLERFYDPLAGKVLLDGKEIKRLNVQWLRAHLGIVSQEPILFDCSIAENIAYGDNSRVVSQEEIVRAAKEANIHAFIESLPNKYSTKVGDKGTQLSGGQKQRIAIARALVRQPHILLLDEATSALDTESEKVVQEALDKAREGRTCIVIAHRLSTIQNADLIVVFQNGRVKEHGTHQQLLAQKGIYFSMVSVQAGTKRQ

As usually defined, the inhibition is the drop in the measured response relative to a control, in per cent. As for `CC(C(=O)O)c1ccc(C(=O)c2cccs2)cc1` (stereo not given), the fluorescence slope change in test [1] is 12.2% (inactive). Further, the inhibition in test [2] was 7.38%. Moreover, the score in test [3] turned out to be 0.92. Further, the rescue above control in test [4] was -0.97. Moreover, in test [5], the cytochrome c release ratio amounted to 1.35. The compound also returned an inhibition of aggregation in test [6] of 91.6%.
Take `C[C@](N)(Cc1ccc(O)c(O)c1)C(=O)O`: in test [1], the fluorescence slope change is 52.1% (active). Besides, in test [2], the inhibition stood at 10.4%. The compound also gave a score in test [3] of 1.25. Moreover, the rescue above control in test [4] turned out to be 10.7. Also, the cytochrome c release ratio in test [5] was determined as 1.01. The compound also displayed an inhibition of aggregation in test [6] of 31.7%.
For the compound `COc1c2occc2c(OC)c2c(=O)cc(C)oc12`, the fluorescence slope change in test [1] is 54.2% (active). Moreover, the inhibition in test [2] was 3.52%. The compound further had a score in test [3] of 0.76. The compound also showed a rescue above control in test [4] of 0. Besides, the cytochrome c release ratio in test [5] turned out to be 1.14. This compound also gave an inhibition of aggregation in test [6] of 63.2%.
As for `COC(=O)[C@H]1[C@H]2C[C@@H]3c4[nH]c5cc(OC)ccc5c4CCN3C[C@H]2C[C@@H](OC(=O)c2cc(OC)c(OC)c(OC)c2)[C@@H]1OC`, the fluorescence slope change in test [1] was 51.8% (active). Also, the inhibition in test [2] is -42.7%. The compound also displayed a score in test [3] of 1.16. Further, in test [4], the rescue above control is -12.7. For the same compound, the cytochrome c release ratio in test [5] worked out at 1.46. This compound gave an inhibition of aggregation in test [6] of 63.2%.
For `O=C1CC2(CCCC2)CC(=O)N1CCCCN1CCN(c2ncccn2)CC1`, the fluorescence slope change in test [1] was 65.3% (active). Besides, in test [2], the inhibition was -0.71%. Moreover, the score in test [3] was found to be 1.18. This compound also had a rescue above control in test [4] of 1.91. In addition, the cytochrome c release ratio in test [5] turned out to be 1.06. In test [6], this compound displayed an inhibition of aggregation of 48.3%.
As for `CC1CCc2cc(F)cc3c(=O)c(C(=O)O)cn1c23` (stereo not given), in test [1], the fluorescence slope change was 50.2% (active). The inhibition in test [2] turned out to be 4.46%. In test [3], this compound had a score of 1.12. The rescue above control in test [4] was -5.46. Further, the cytochrome c release ratio in test [5] was 1.29. The inhibition of aggregation in test [6] is 44.4%.
For `Cc1cc(C(C)(C)C)c(O)c(C)c1CC1=NCCN1`, the fluorescence slope change in test [1] is 75.3% (active). For the same compound, the inhibition in test [2] was -9.11%. For the same compound, in test [3], the score came to 1.29. Moreover, the rescue above control in test [4] was found to be 2.64. Also, the cytochrome c release ratio in test [5] is 0.88. In test [6], this compound came in with an inhibition of aggregation of 6.98%.
For the compound `CCN(CC)CCNC(=O)c1cc(Br)c(N)cc1OC`, in test [1], the fluorescence slope change was 8.5% (inactive). Moreover, in test [2], the inhibition stood at 15.4%. The same compound registered a score in test [3] of 1.41. Moreover, in test [4], the rescue above control stood at 5.76. For the same compound, in test [5], the cytochrome c release ratio came out at 0.92. Also, the inhibition of aggregation in test [6] came out at 24.2%.
`O=C(O)CCC(=O)Nc1ccc(S(=O)(=O)Nc2nccs2)cc1`: the fluorescence slope change in test [1] is 2.1% (inactive). In test [2], the inhibition was -5.43%. For the same compound, the score in test [3] was determined as 1.2. Moreover, in test [4], the rescue above control was -4.64. In test [5], the cytochrome c release ratio was 0.78. Also, the inhibition of aggregation in test [6] was 100%.
For the compound `Cn1c(=O)c2c(ncn2CCO)n(C)c1=O`, the fluorescence slope change in test [1] was 50.2% (active). The inhibition in test [2] is -0.98%. Moreover, in test [3], the score worked out at 1.29. Moreover, the rescue above control in test [4] was -7.41. For the same compound, the cytochrome c release ratio in test [5] came out at 1.08. Further, the inhibition of aggregation in test [6] amounted to 56.7%.
As for `CCN(CC)C(=O)N1CCN(C)CC1`, the fluorescence slope change in test [1] is 25.5% (inactive). Moreover, the inhibition in test [2] was determined as 14.8%. The score in test [3] was determined as 1.32. In addition, in test [4], the rescue above control is -3.55. Also, the cytochrome c release ratio in test [5] came out at 0.61. Also, the inhibition of aggregation in test [6] was 85.9%.
With `CN1Cc2c(N)cccc2C(c2ccccc2)C1` (stereo not given), the fluorescence slope change in test [1] is 80.5% (active). Besides, the inhibition in test [2] was found to be 63.6%. For the same compound, the score in test [3] turned out to be 1.13. Moreover, the rescue above control in test [4] is -9.83. The cytochrome c release ratio in test [5] is 0.88. The same compound registered an inhibition of aggregation in test [6] of 75%.
In the case of `NCC1CCC(C(=O)O)CC1` (stereo not given), in test [1], the fluorescence slope change is 64.7% (active). In addition, the inhibition in test [2] is -11.3%. The same compound displayed a score in test [3] of 1.25. Also, the rescue above control in test [4] was 8.04. For the same compound, in test [5], the cytochrome c release ratio is 0.77. Further, the inhibition of aggregation in test [6] was 74.7%.
Take `NS(=O)(=O)c1cc2c(cc1Cl)NC(C(Cl)Cl)NS2(=O)=O` (stereo not given): the fluorescence slope change in test [1] is 24.8% (inactive). Moreover, the inhibition in test [2] came out at 12.2%. The same compound registered a score in test [3] of 1.03. In test [4], this compound gave a rescue above control of 12.5. Also, in test [5], the cytochrome c release ratio turned out to be 1.13. Further, the inhibition of aggregation in test [6] is 79.6%.
For the compound `Cc1ncc([N+](=O)[O-])n1CCO`, the fluorescence slope change in test [1] was 22.4% (inactive). For the same compound, the inhibition in test [2] was -3.1%. Besides, in test [3], the score is 1.16. This compound came in with a rescue above control in test [4] of 22.1. In test [5], the cytochrome c release ratio came out at 0.97. For the same compound, the inhibition of aggregation in test [6] was found to be 58.7%.
